FH mod: Identification of activators of human fumarate hydratase by quantitative high-throughput screening. Fumarate hydratase, mitochondrial (Homo sapiens), P07954. FH coupled MDH/diaphorase resazurin fluorescence, 15 min. Potency, µM (doses to about 79.9 µM), inactives show top-dose activity change, negative = inhibition, most hits filed as inhibitors. 54,000 compounds, 0.22% hits. AID 1347055, 2019; also: % is scaled to controls: 0 for no effect and ±100 for the full control effect; the screen sought activators but most active calls are inhibition curves; nearly all actives have a fitted effect of over 45% in size
Target sequence (P07954 whole entry, looked up): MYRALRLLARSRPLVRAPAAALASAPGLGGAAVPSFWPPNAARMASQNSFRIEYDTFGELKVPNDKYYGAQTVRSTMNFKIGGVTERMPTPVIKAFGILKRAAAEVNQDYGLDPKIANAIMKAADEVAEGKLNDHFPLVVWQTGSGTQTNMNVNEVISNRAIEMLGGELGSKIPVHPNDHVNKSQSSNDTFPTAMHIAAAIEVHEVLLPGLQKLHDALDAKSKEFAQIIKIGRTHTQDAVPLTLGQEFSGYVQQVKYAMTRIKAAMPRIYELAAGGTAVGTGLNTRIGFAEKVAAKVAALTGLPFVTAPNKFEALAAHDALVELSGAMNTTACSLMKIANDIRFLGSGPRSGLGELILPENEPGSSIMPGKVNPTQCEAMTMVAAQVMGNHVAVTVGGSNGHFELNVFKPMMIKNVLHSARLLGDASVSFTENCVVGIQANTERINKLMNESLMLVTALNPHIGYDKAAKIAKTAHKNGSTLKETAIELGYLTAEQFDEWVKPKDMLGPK
p53null 39C tox: p53 null cell cytotoxicity, nonpermissive temperature | H1299 p53-null (neo) cells, 39C, ATPlite viability, 24 h | Potency, µM (highest dose often 46.1 µM), for inactives: at the top dose activity, negative = cell killing, most hits filed as cytotoxic | 55,000 compounds, 0.97% hits | AID 904;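 also: 0% = DMSO only and -100% = full killing by 100 µM tamoxifen; nearly all actives have a fitted effect of over 50% in size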
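Following overnight plating at 37C (600 cells/well), H1299-neo or H1299-p53A138V cells are dosed up to 46 uM. Incubation lasts 24 hr at 39C before ATP detection.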
NTMT1 inh: blocks human N-terminal methyltransferase 1 activity | Q9BV86 | NTMT1 MTase-Glo SAH luminescence, purified enzyme | Potency, µM (doses to about 114 µM), without a hit: top-dose activity change, negative = inhibition, hits mostly inhibitors | 59,000 compounds, 2.5% hits | AID 1645870;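 also: plate controls were DMSO vehicle for no effect and no enzyme for full effect; nearly all actives have a fitted effect of over 65% in size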
GALC G270D up: enhancers of human galactocerebrosidase G270D mutant activity in cells. P54803. 145M-Twi-hGALC-G270D cells (Twitcher mouse brain line with human GALC G270D), HMU-beta-Gal fluorescence, 48 h. Potency, µM (doses to about 57.5 µM), hits mostly activators. 45,000 compounds, 0.1% hits. AID 1159614; also: 0% is about no effect; nearly all actives have a fitted effect of over 65% in size
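Brain-derived Twitcher mouse 145M-Twi cells stably expressing human GALC-G270D or wild-type GALC, treated live, then residual GALC activity read by fluorescence of HMU-b-Gal substrate (0.1 mM final) in citrate-phosphate buffer pH 5.2 with sodium taurocholate. Signal increase indicates enhancement.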
p53null 32C kill: kills p53 null cells at the permissive temperature. 55,000 compounds, 0.62% hits. Potency, µM (highest dose often 46.1 µM), for inactives: at the top dose activity change, negative = cytotoxicity, most hits filed as cytotoxic. H1299-neo p53 null cells, ATP luminescence, 24 h, 32C;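 also: 0% = DMSO only and -100% = full killing by 100 µM tamoxifen; nearly all actives have a fitted effect of over 55% in size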
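Overnight 37C seeding (600 cells/well) of H1299-neo preceded a 24 hr, 32C exposure to compounds up to 46 uM. ATP levels, read by luminescence after 20 min at RT, indicated surviving cells.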
Starred values were filed as active, the others as inactive; ! = repeats disagree; [ ] = remark or other dose. The sample as a whole holds a higher share of hits than the screen did. Calls follow the shape of the dose curve; as a rule, active = well fitted curve in the direction sought with a large enough effect; inconclusive = small, poorly fitted or top-dose-only effect, or another doubt; inactive = no such curve, though single readings can be large; an effect the other way counts as inactive or inconclusive. Potency is read from the fitted curve at half-maximal effect.

CN(C)c1cnc2c(O)ccc(C(=O)O)c2c1 was read as NTMT1 inh 12.7%.
`C=C(NC(=O)C(=C)NC(=O)c1csc(C2=NC3c4csc(n4)C4NC(=O)c5csc(n5)C(C(C)(O)C(C)O)NC(=O)C5CSC(=N5)/C(=C/C)NC(=O)C(C(C)O)NC(=O)c5csc(n5)C3(CC2)NC(=O)C(C)NC(=O)C(=C)NC(=O)C(C)NC(=O)C(C(C)CC)NC2C=Cc3c(C(C)O)cc(nc3C2O)C(=O)OC4C)n1)C(N)=O` (configuration not stated) gave FH mod -13.4% and NTMT1 inh 25.7%[57.5 µM].
Screening COc1cc(C)[nH]c(=O)c1CN1CCc2c(Cl)cc([C@H](OC)C3COC3)c(Cl)c2C1=O returned NTMT1 inh 9.2%.
Cc1ccc2nc(-c3ccc(NC(=O)C(F)(F)F)cc3)sc2c1 was read as FH mod 3.4%, p53null 39C tox 1.26µM*, NTMT1 inh 4.5%, GALC G270D up 14.1µM* and p53null 32C kill 2µM*.
CC(C)(C)OC(=O)N1CCN(c2cnc(NCc3ccc(-c4ccc(C#N)cc4)o3)cn2)CC1 was read as NTMT1 inh -3.2%.
Screening O=S(=O)(Nc1cccc(F)c1)c1ccc2[nH]c3c(c2c1)CCCCC3 returned FH mod 35.5µM*, p53null 39C tox 15.8µM*, NTMT1 inh -10.7%, GALC G270D up inactive and p53null 32C kill 37.3%.
CCc1ccc(-c2cc3c(N4CCN(c5ccccc5)CC4)nccn3n2)cc1 was read as FH mod -10.7%, p53null 39C tox 1.5%, NTMT1 inh 79.4µM*, GALC G270D up inactive and p53null 32C kill 10.5%.
Screening Cc1cccc(CCNC(=O)c2ccc3c(c2)nc2n3CCCCC2)c1 returned FH mod -7.5%, p53null 39C tox 10µM*, NTMT1 inh -23.1%, GALC G270D up inactive and p53null 32C kill 10µM*.
COc1ccc(Nc2c3c(nc4ccc(NC(=O)c5cc(Cl)ccc5OC)cc24)CCCC3)cc1OC was read as FH mod -3.9%, p53null 39C tox 5.01µM*, NTMT1 inh inconclusive, GALC G270D up inactive and p53null 32C kill 6.31µM*.
`Cc1cccn2c(=O)cc(COc3cccc(NC(=O)c4ccccc4F)c3)nc12` gave FH mod -14.1%, p53null 39C tox 7.94µM*, NTMT1 inh inconclusive, GALC G270D up inactive and p53null 32C kill -11.7%.
CC1CCN(CCNC(=O)c2ccc(Cn3c(SCc4ccccc4)nc4cccnc43)cc2)CC1 was read as FH mod -0.8%, p53null 39C tox 12.6µM*, NTMT1 inh inconclusive, GALC G270D up inactive and p53null 32C kill inconclusive.
For CCN(CC)S(=O)(=O)c1ccc(C(=O)NC2CC(=O)N(c3ccc4c(c3)OCCO4)C2)cc1 (configuration not stated) the results were FH mod -7.3%, p53null 39C tox 16.1%, NTMT1 inh 0.9%, GALC G270D up inactive and p53null 32C kill -5.0%.
Cc1ccnc(NC(=O)/C=C/c2cccs2)c1 was read as p53null 32C kill 10µM*.
CC(C)(C)Sc1c(CC(C)(C)C(=O)O)n(Cc2ccc(Cl)cc2)c2ccc(OCc3ccc4ccccc4n3)cc12 was read as FH mod inconclusive and NTMT1 inh 8.7%.
`C[C@@H]1COCCN1c1cc(C2(S(C)(=N)=O)CC2)nc(-c2ccnc3[nH]ccc23)n1` (some centres not stated) gave FH mod 0.4% and NTMT1 inh inconclusive.
`CC1(C)CCCC2(C)c3c4c(c(=O)oc(=O)c3=CCC12)=CCC1C(C)(C)CCCC41C` (configuration not stated) gave FH mod 1.1%[53.3 µM] and NTMT1 inh 16.1%[29.8 µM].
`COc1ccc(OC)c2sc(N3CCN(C(=O)c4ccco4)CC3)nc12` gave FH mod 8.9%, p53null 39C tox 17.1%, NTMT1 inh -8.4%, GALC G270D up inactive and p53null 32C kill -2.9%.
CCOC(=O)c1cccc(NC(=O)CC(c2cc(OC)c(OC)c(OC)c2)N2Cc3ccccc3C2=O)c1 (configuration not stated) was read as FH mod -12.6%, p53null 39C tox 5.6%, NTMT1 inh 89.1µM*, GALC G270D up inactive and p53null 32C kill -2.6%.
CCCNC(=O)c1ccc2c(c1)nc1n2CCCCC1 was read as FH mod -8.0%, p53null 39C tox 10µM*, NTMT1 inh -6.4%, GALC G270D up inactive and p53null 32C kill 12.6µM*.
`CC(C)(O)C1CC(=O)C2(C)C(CCC3(C)C(c4ccoc4)OC(=O)C4OC432)C12CCC(=O)OC2` (configuration not stated) gave FH mod 5.2%[53.3 µM] and NTMT1 inh 11.6%[29.8 µM].
CC(C)Cn1cc(NC(=O)Nc2cccc(C(F)(F)F)c2)c2ccccc2c1=O was read as FH mod inconclusive, p53null 39C tox -8.5%, NTMT1 inh 8.9%, GALC G270D up inactive and p53null 32C kill 1.8%.
`Cc1ccc(C)c(NC(=O)CN(CCc2ccccc2)S(=O)(=O)c2ccccc2)c1` gave FH mod inconclusive, p53null 39C tox -19.6%, NTMT1 inh 5.5%, GALC G270D up inactive and p53null 32C kill 8.4%.
For Cn1nnc(-c2ccc(-c3ccc(N4C[C@H](COP(=O)(O)O)OC4=O)cc3F)cn2)n1 the results were FH mod -7.1% and NTMT1 inh 4.3%[57.5 µM].
`CCN(CC)C(=O)C1CCN(S(=O)(=O)c2ccc3c(c2)CCCN3C(C)=O)CC1` gave FH mod -37.0%, p53null 39C tox 10µM*, NTMT1 inh 4.0%, GALC G270D up inactive and p53null 32C kill -0.6%.
`Cc1ccc2nc(-c3sc4nc(C)ccc4c3N)[nH]c2c1` gave p53null 39C tox 10µM* and p53null 32C kill 11.2µM*.
CC1CCCCN1CCNC(=O)c1ccc(Cn2c(SCc3ccccc3)nc3cccnc32)cc1 (configuration not stated) was read as FH mod -11.3%, p53null 39C tox 15.8µM*, NTMT1 inh inconclusive, GALC G270D up inactive and p53null 32C kill 12.6µM*.
`CCc1cnc2c(c1SCC(=O)N1CCCCC1)c(=O)n(C)c(=O)n2C` gave FH mod 1.7%, p53null 39C tox 2.5%, NTMT1 inh -0.5%, GALC G270D up inactive and p53null 32C kill 7.3%.
CCCN(CCC)C(=O)Cn1c(=O)n(-c2ccc(CC)cc2)c(=O)c2c3c(sc21)CCC3 was read as FH mod -11.1%, p53null 39C tox 15.1%, NTMT1 inh 89.1µM*, GALC G270D up inactive and p53null 32C kill 22.5%.
For Cc1oc(-c2cccc(Cl)c2)nc1CN1CCC(C(=O)NC(C)C)CC1 the results were FH mod -1.8%, p53null 39C tox -18.8%, NTMT1 inh -6.9%, GALC G270D up inactive and p53null 32C kill 0.3%.
`CCOc1ccc(-c2cn3nc(CC(C)C)sc3n2)cc1` gave FH mod -16.6%, p53null 39C tox inconclusive, NTMT1 inh 6.3%, GALC G270D up inactive and p53null 32C kill inconclusive.
O=C(c1cc(O)c(O)c(O)c1)c1ccc(O)c(O)c1O was read as FH mod inconclusive, NTMT1 inh 31.6µM* and GALC G270D up inactive.
`Cc1ccccc1OCC(O)Cn1c(=N)n(CCN2CCCCC2)c2ccccc21` (configuration not stated) gave FH mod -0.3%, p53null 39C tox 20µM*, NTMT1 inh inconclusive, GALC G270D up inactive and p53null 32C kill -4.0%.
Cc1ccc2ncnc(NCCC(=O)O)c2c1 was read as p53null 39C tox 17.3% and p53null 32C kill 4.7%.
COc1ccc(NC(=O)c2cnc(N3CCOCC3)c3ccccc23)cc1OC was read as FH mod -19.1%, p53null 39C tox 14.2%, NTMT1 inh 0.9%, GALC G270D up inactive and p53null 32C kill -9.2%.

Source: PubChem
